Source: PubChem BioAssay AID1117358 (Southern Research Institute, 2015)
Among all 2,300 compounds or so, about 160 (7%) were called active. How the calls were made is not given here. These entries were drawn from the full list. Entries with a potency or affinity are not part of this list.

experiment: viability loss in Vero cells – cytotoxicity control for Vif-APOBEC3G degradation inhibitor project, dose response (AID 1117358); conditions: CellTiter-Glo ATP luminescence, 72 h; series mostly up to 40 µM; viability: at the top concentration

**Q.** Which “viability” value does the source give for `CCC(C)C(NC(=O)[C@@H](NC(=O)c1ccccc1F)C(C)C)C(=O)OC` (stereo partly drawn) here?
**A.** Its value is 105% (inactive).

**Q.** For `C/C(=N\OC(=O)c1ccc(F)cc1)c1sc(-c2ccccc2)nc1C`, which “viability” value is on record?
**A.** The value was 95.6% (inactive).

**Q.** For `Cc1ccc2cc(CN(Cc3nnnn3Cc3ccco3)CC3CCCO3)c(=O)[nH]c2c1C` (stereo not drawn), which “viability” value is on record?
**A.** The value was 101% (inactive).

**Q.** With `C=CCNc1nc2ccccc2nc1NS(=O)(=O)c1cccs1` as the molecule, how does the “viability” value read?
**A.** Its value is 92.6% (inactive).

**Q.** Which “viability” value does the source give for `COc1ccc(C(=O)NCc2cn3cccc(C)c3n2)cc1OC` here?
**A.** Its value is 98% (inactive).

**Q.** Which “viability” value does the source give for `CCOC(=O)C(NC(=O)NC1CCCCC1)(c1ccccc1)C(F)(F)F` (stereo not drawn) here?
**A.** The value was 101% (inactive).

**Q.** Which “viability” value does the source give for `Cc1cc(C)cc(Nc2ccc(C(=O)O)cc2N)c1` here?
**A.** Its value is 105% (inactive).

**Q.** Which “viability” value does the source give for `CCCNC(=S)NC1CCCC1` here?
**A.** The value was 96.3% (inactive).

**Q.** For `S=C(Nc1cccc(Cl)c1)NC1CCCCC1`, which “viability” value is on record?
**A.** Its value is 98.6% (inactive).

**Q.** With `COc1ccc(C(=O)NCc2cccnc2)cc1OC` as the molecule, how does the “viability” value read?
**A.** Its value is 96.7% (inactive).

**Q.** For `CC1CCN(C(=O)CCc2nc3cc(S(=O)(=O)N(C)C)ccc3n2C)CC1`, which “viability” value is on record?
**A.** Its value is 96% (inactive).

**Q.** With `CCOC(=O)c1c(C)[nH]c(C(=O)OCC(=O)N2c3ccccc3CC2C)c1C` (stereo not drawn) as the molecule, how does the “viability” value read?
**A.** The value was 92% (inactive).

**Q.** Which “viability” value does the source give for `COc1cc(C(=O)Nc2ccc(S(=O)(=O)NC(C)C)cc2)cc(OC)c1OC` here?
**A.** Its value is 91% (inactive).

**Q.** With `COc1ccccc1C(=O)Nc1ccc(S(=O)(=O)Nc2cc(C)nc(C)n2)cc1` as the molecule, how does the “viability” value read?
**A.** The value was 96.3% (inactive).

**Q.** Which “viability” value does the source give for `COc1cc(NC(=O)c2cc3nc(C)cc(C)n3n2)c(OC)cc1Cl` here?
**A.** The value was 95.1% (inactive).

**Q.** With `NC(=O)C[C@@H]1N[C@]2(C(=O)Nc3ccccc32)[C@@H]2C(=O)N(c3cc(C(F)(F)F)ccc3Cl)C(=O)[C@H]12` as the molecule, how does the “viability” value read?
**A.** The value was 99.7% (inactive).

**Q.** For `CCc1cc2cc(C)cc(C)c2nc1SCC(=O)N1CCN(C(=O)c2ccco2)CC1`, which “viability” value is on record?
**A.** Its value is 99.1% (inactive).

**Q.** With `COc1cc(C(=O)OCCN2CCCCC2)ccc1O` as the molecule, how does the “viability” value read?
**A.** The value was 101% (inactive).

**Q.** For `CCN1C(=O)c2ccccc2S(=O)c2ccc(C(=O)NC3CC3)cc21` (stereo not drawn), which “viability” value is on record?
**A.** The value was 97.5% (inactive).

**Q.** With `Cc1cccc(C)c1NS(=O)(=O)c1c(C)[nH]c(=O)[nH]c1=O` as the molecule, how does the “viability” value read?
**A.** Its value is 95% (inactive).

**Q.** With `CC(C)(C)NC(=O)COC(=O)c1cc(S(=O)(=O)N2CCCCC2)ccc1N1CCOCC1` as the molecule, how does the “viability” value read?
**A.** The value was 92.4% (inactive).

**Q.** For `CCN(CC)C(=O)CSCC(=O)Nc1ccccc1`, which “viability” value is on record?
**A.** The value was 90.6% (inactive).

**Q.** For `CC(C)(C)OC(=O)N1CCCC1C(=O)N1CCc2ccccc21` (stereo not drawn), which “viability” value is on record?
**A.** Its value is 107% (inactive).

**Q.** For `CCOC(=O)CSc1nnc(CNC(=O)c2cccs2)n1CCc1ccccc1`, which “viability” value is on record?
**A.** The value was 103% (inactive).

**Q.** For `CCN1CCc2c(C#N)c(NCc3ccccc3)nc(N(CC)CC)c2C1`, which “viability” value is on record?
**A.** The value was 98.3% (inactive).

**Q.** Which “viability” value does the source give for `Nn1c(SCC(=O)NC2CCCc3ccccc32)nnc1-c1cccs1` (stereo not drawn) here?
**A.** Its value is 109% (inactive).

**Q.** With `O=C(Cc1cc(=O)[nH]c(=O)[nH]1)NCC1CCCO1` (stereo not drawn) as the molecule, how does the “viability” value read?
**A.** The value was 98.5% (inactive).

**Q.** For `O=C(NCc1ccncc1)c1ccc(Cn2cc(C(F)(F)F)ccc2=O)cc1`, which “viability” value is on record?
**A.** Its value is 97.2% (inactive).

**Q.** For `O=C(NCc1ccccn1)c1ccc(Cn2cc(Br)cn2)o1`, which “viability” value is on record?
**A.** Its value is 98.8% (inactive).

**Q.** With `O=S(=O)(c1ccc(OCc2nc3ccccc3s2)c(Cl)c1)N1CCOCC1` as the molecule, how does the “viability” value read?
**A.** The value was 98.5% (inactive).

**Q.** With `CCNc1nc(OCCNS(=O)(=O)c2cc(C)ccc2C)nc(N(C)C)n1` as the molecule, how does the “viability” value read?
**A.** Its value is 82.2% (inactive).

**Q.** For `CCC(Cc1ccccc1)NC(=O)C1CCN(S(=O)(=O)c2c(C)noc2C)CC1` (stereo not drawn), which “viability” value is on record?
**A.** The value was 104% (inactive).

**Q.** Which “viability” value does the source give for `CC1Cc2ccccc2N1C(=O)C1CCN(S(=O)(=O)Cc2ccccc2)CC1` (stereo not drawn) here?
**A.** The value was 94.6% (inactive).

**Q.** With `COC(=O)c1ccc(C)c(NS(=O)(=O)c2ccc(NC(C)=O)cc2)c1` as the molecule, how does the “viability” value read?
**A.** The value was 89.2% (inactive).

**Q.** For `O=C(CSc1nncs1)NC(=O)NCc1ccccc1`, which “viability” value is on record?
**A.** Its value is 91.5% (inactive).

**Q.** With `COc1ccc(S(=O)(=O)N(CC(=O)O)c2ccccn2)cc1` as the molecule, how does the “viability” value read?
**A.** The value was 99.8% (inactive).

**Q.** Which “viability” value does the source give for `CC(=O)c1ccc(NC(=O)c2ccc3nc(-c4ccco4)c(-c4ccco4)nc3c2)cc1` here?
**A.** Its value is 89.9% (inactive).

**Q.** For `CCOc1ccc(-n2c(=O)c3c(C)c(C)sc3n(CC(=O)NCc3ccco3)c2=O)cc1`, which “viability” value is on record?
**A.** Its value is 98.6% (inactive).

**Q.** For `Oc1c(C(c2ccccc2)N2CCN(Cc3ccccc3)CC2)sc2ncnn12` (stereo not drawn), which “viability” value is on record?
**A.** The value was 97.7% (inactive).

**Q.** With `CCOc1cc(C2NC(=O)NC(O)(C(F)(F)F)C2C(=O)c2ccccc2)ccc1OC` (stereo not drawn) as the molecule, how does the “viability” value read?
**A.** The value was 101% (inactive).

**Q.** Which “viability” value does the source give for `COc1ccc(CSc2nnnn2C)cc1F` here?
**A.** Its value is 94.5% (inactive).

**Q.** Which “viability” value does the source give for `O=C(Nc1ccc2nc(-c3ccco3)c(-c3ccco3)nc2c1)N1CCCCCC1` here?
**A.** Its value is 105% (inactive).

**Q.** For `O=C(O)CCN1CCOCC1`, which “viability” value is on record?
**A.** Its value is 99.2% (inactive).

**Q.** For `O=C(O)c1ccc(S(=O)(=O)c2ccc3c(c2)C(=O)N(Cc2ccco2)C3=O)cc1`, which “viability” value is on record?
**A.** Its value is 101% (inactive).

**Q.** For `COc1cc(NC(=O)c2nnn(Cc3ccc(SC)cc3)c2N)cc(OC)c1`, which “viability” value is on record?
**A.** Its value is 82.5% (inactive).

**Q.** Which “viability” value does the source give for `O=C(CN1C(=O)NC2(CCCCCCC2)C1=O)NCc1cccs1` here?
**A.** The value was 99.7% (inactive).

**Q.** With `COCC(=O)Nc1sc2c(c1C(=O)OC)C(C(=O)OC)CC2` (stereo not drawn) as the molecule, how does the “viability” value read?
**A.** The value was 102% (inactive).

**Q.** For `COC(=O)Nc1sc2c(c1C(=O)NCc1ccco1)CCCC2`, which “viability” value is on record?
**A.** Its value is 104% (inactive).

**Q.** With `CCOC(=O)c1cc2sc(C)cc2n1CC(=O)N1CCN(C(=O)c2ccco2)CC1` as the molecule, how does the “viability” value read?
**A.** The value was 94% (inactive).

**Q.** With `O=C(c1ccc2c(c1)OCCO2)C1CCN(C(=O)c2ccc(F)cc2)CC1` as the molecule, how does the “viability” value read?
**A.** The value was 111% (inactive).

**Q.** For `CN(C)c1ccc(/C=N\NC(=O)c2csnn2)cc1`, which “viability” value is on record?
**A.** The value was 92.2% (inactive).

**Q.** With `Cc1cc(C(=O)Nc2c(C)cccc2C)n(-c2ccccc2)n1` as the molecule, how does the “viability” value read?
**A.** Its value is 106% (inactive).

**Q.** For `CCOC(=O)C1CCN(S(=O)(=O)c2cccc(-c3cn4cccnc4n3)c2)CC1`, which “viability” value is on record?
**A.** The value was 99% (inactive).

**Q.** With `COCc1nnc(NC(=O)c2ccc(S(=O)(=O)N(C)C3CCCCC3)cc2)o1` as the molecule, how does the “viability” value read?
**A.** Its value is 99.6% (inactive).

**Q.** Which “viability” value does the source give for `Cc1nnc(NC(=O)c2ccc(S(=O)(=O)N(C)Cc3ccccc3)cc2)o1` here?
**A.** Its value is 96.7% (inactive).

**Q.** For `O=C(Nc1ccccc1F)c1ccc(S(=O)(=O)NCC2CCCO2)cc1` (stereo not drawn), which “viability” value is on record?
**A.** The value was 93.5% (inactive).

**Q.** With `COc1ccc(C(=O)N2CCCN(C)CC2)cc1S(=O)(=O)N1CCCc2ccccc21` as the molecule, how does the “viability” value read?
**A.** The value was 90.5% (inactive).

**Q.** With `CCOC(=O)c1c(-c2cccs2)csc1NC(=O)CC(C)C` as the molecule, how does the “viability” value read?
**A.** The value was 95.5% (inactive).
